Laboratory results from PubChem BioAssay (NCI).
This is part of a sample that, as a whole, favours compounds with a hit. Of some 83,000 tested, about 20% had one in any assay.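 Step 1: grow cells in 96-well plates. Step 2: add test compound at a single concentration. Step 3: incubate 48 h. Step 4: record percent growth.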 The source made the active and inactive calls.

Tested on: HOP-62 NSCLC
Experiment: NCI-60 one-dose screen, 48 h (100 = growth as untreated, 0 = no growth, -100 = all killed)
Details: 10 µM unless noted
Protocol: Growth inhibition of the HOP-62 human Non-Small Cell Lung tumor cell line is measured as a screen for anti-cancer activity. Cells are grown in 96 well plates and exposed to the test compound for 48 hours. Compounds are tested at a single concentration, which is 10^-5 M for most compounds. The reported endpoint is percent growth (GI% or GIPRCNT), where numbers from 0 - 100% represent growth inhibition, and numbers from -100% - 0 represent cell death. For example, a value of 40 represents 60% growth inhibition. A value of 0 means no net growth occurred over the course of the experiment. A value of -40 indicates 40% of cells at the beginning of the experiment died by the end of the experiment. A value of -100 means all cells are dead at the end of the experiment.
NCI-60 Human Tumor Cell Lines Screen was performed using the standard one-dose NCI protocol, which is described in more detail at https://dtp.cancer.gov/discovery_development/nci-60/default.htm.
Compounds with GIPRCNT values below 10 were considered active. Activity score was based on GIPRCNT using the following formula: […]
Score is 0 for GIPRCNT values of 100 or above, 50 for GIPRCNT values of 0, and 100 for GIPRCNT values of -100.

SMILES | growth
CCN(CC)c1ccc(/C=N/NC(=O)c2ccccc2Nc2ccnc(C(F)(F)F)c2)c(O)c1 | 28% (inactive)
COc1ccc(NC(=O)c2ccc(NC3=C(c4ccc(Cl)cc4)C(=O)NC3=O)cc2)cc1 | 80.8% (inactive)
N=C(N)c1ccc(-c2ccc(-c3ccccc3)s2)nc1 | 88.8% (inactive)
c1ccc(-c2cn3nc(-c4c[nH]c5ccccc45)sc3n2)cc1 | 73.6% (inactive)
CCCCCCCCCCCCCC[n+]1ccc2c(C)c3c(c(C)c2c1)c1cc(O)ccc1n3CC | -57.1% (active)
CCOC(=O)c1c(C)nc2c(c1N)C(=O)C(=O)N2CCc1ccc(OC)c(OC)c1 | 58.9% (inactive)
O=C(Nc1ccc(Oc2cccc(F)c2)c(Cl)c1)c1cnccn1 | 42.4% (inactive)
Nc1nc(N)c2c(n1)NC(c1ccc3c(c1)OCO3)CC(c1cccc(Nc3ccncc3)c1)=N2 (stereo not given) | 90.4% (inactive)
CCOC(=O)c1c(Nc2nc3ccccc3s2)sc2c1CCC(=O)C2 | 66.4% (inactive)
CCN1CCN(c2cc(C(=O)Nc3cccc(Nc4ccc5c(OC)cccc5n4)c3)cc(C(F)(F)F)c2)CC1 | 5.17% (active)
CC/C(=C(/c1ccc(Cl)cc1)c1ccc(OCCN(CC)CC)cc1)c1ccc(OC)cc1 | 89.2% (inactive)
Cc1cc2c(c(C)n1)CN(C(=O)Nc1nc(-c3cncs3)ccc1N)C2 | 99.6% (inactive)
NS(=O)(=O)Oc1cccc(-c2nc3sccn3c2-c2ccccc2)c1 | 50.2% (inactive)
COc1ccc(-c2cc(-c3ccc(N(C)C)cc3)nc(NC(=O)c3cccnc3)n2)cc1 | 100% (inactive)
CC(C)(C)[C@H](OCc1cn([C@H]2C[C@@H](O)[C@@H](CO)O2)c(=O)[nH]c1=O)c1ccc(C#Cc2ccccc2)cc1[N+](=O)[O-] | 86% (inactive)
C=C(CNCCc1ccc(O)cc1)[C@@H]1CC[C@]2(CO)CC[C@]3(C)[C@H](CC[C@@H]4[C@@]5(C)CCC(N)C(C)(C)[C@@H]5CC[C@]43C)[C@@H]12 (stereo not given in full) | -74.7% (active)
C#CC#CC#CC#CC#CC#CC#CC#CC[C@@H]1OC[C@H](COC(=O)O[C@@H](C(=O)O[C@H]2C[C@@]3(O)[C@@H](OC(=O)c4ccccc4)[C@@H]4[C@]5(OC(C)=O)CO[C@@H]5C[C@H](O)[C@@]4(C)C(=O)[C@H](OC(C)=O)C(=C2C)C3(C)C)[C@@H](NC(=O)c2ccccc2)c2ccccc2)O1 | 55% (inactive)
Cn1cc(-c2nc(-c3c[nH]c4ccncc34)cs2)c2cc(F)ccc21 | -85.6% (active)
CCC(C)C(N)C(=O)NC(CC(C)C)C(=O)N1CCCC1C(=O)NC(Cc1c[nH]c2ccccc12)C(=O)NC(CCCCN)C(=O)NC(Cc1c[nH]c2ccccc12)C(=O)N1CCCC1C(=O)NC(Cc1c[nH]c2ccccc12)C(=O)NC(Cc1c[nH]c2ccccc12)C(=O)N1CCCC1C(=O)NC(Cc1c[nH]c2ccccc12)C(=O)NC(CCCNC(=N)N)C(=O)NC(CCCNC(=N)N)C(N)=O (stereo not given) | 103% (inactive)
Cc1ccc(C23CCC(=O)N2CCc2cncn23)cc1 (stereo not given) | 94.8% (inactive)

SMILES | growth
O=C1NCCS(=O)(=O)/C1=C\C=C\c1cccc(C(F)(F)F)c1 | 35.8% (inactive)
COc1cccc2cc(N(C)c3nc(C)nc4c3CCC4)ccc12 | 14.7% (inactive)
COc1cc(/C=C/c2cc(/C=C/c3ccc(O)c(OC)c3)n(C(=O)Nc3ccc(C)cc3C)n2)ccc1O | -35.7% (active)
CCCCCN(CCCCC)CC(O)c1c(Cl)ccc2ccccc12 (stereo not given) | 80.5% (inactive)
O=[N+]([O-])c1ccc(Oc2cccc3c(Oc4ccc([N+](=O)[O-])cc4[N+](=O)[O-])cccc23)c([N+](=O)[O-])c1 | 79.6% (inactive)
Cc1ccc(S(=O)(=O)N(CCC(=O)O)c2ccccc2)cc1 | 96.2% (inactive)
COc1cc2c(c(OC)c1OC)CCC(c1cccc(C(=O)Nc3ccccc3Br)c1)O2 (stereo not given) | 92.3% (inactive)
O=C(Nc1ccc2c(c1)-c1ccccc1C2)C1CC(=O)N(c2ccc3c(c2)OCO3)C1 (stereo not given) | 70.7% [50 µM] (inactive)
NC(=N\N=C/c1ccc(Cl)cc1Cl)/C(N)=N\N=C/c1ccc(Cl)cc1Cl | 83% (inactive)
Oc1ccc(C2OCCO2)c2cccnc12 | 51.6% (inactive)
c1ccc2c(-c3cnn4cc(-c5ccc(N6CCNCC6)cc5)cnc34)ccnc2c1 | -85.7% (active)
COc1cc2c(cc1OC)CC[N+](CCC[N+](C)(C)C)=C2 | 84% (inactive)
Cc1cccc(CN(Nc2ccccc2)c2ccccc2)n1 | 99.8% (inactive)
C=C(C)[C@@H]1CC[C@]2(C#N)CC[C@]3(C)[C@H](CC[C@@H]4[C@@]5(C)CCCNC(C)(C)[C@@H]5CC[C@]43C)[C@@H]12 | 113% (inactive)
CCOC(=O)CC1CSC(N/N=C(/C)c2cccc(C(F)(F)F)c2)=N1 (stereo not given) | 97% (inactive)
C#Cc1cccc(Nc2nc(Cl)nc3cc(NC(=O)CCl)ccc23)c1 | -77% (active)
N#C/C(=N\Nc1ccccc1)C(=O)Nc1cc(-c2ccccc2)nn1-c1ccccc1 | 52.8% (inactive)
Cc1ccc(Nc2nc(N)nc(N)c2N=O)cc1Cl | 76% (inactive)
Cc1c(-c2cnc3ccc(Cl)cc3c2C(=O)O)nnn1-c1ccc(Cl)cc1 | 89.4% (inactive)
O=C(Nc1ncc(Cc2ccc(Cl)cc2)s1)c1ccc2c(c1)OCCO2 | 26.8% (inactive)
